“And” between values parts separate entries of the source, which are not always exact repeats. Equal values may be shown once. Records with an inconclusive call do not appear. The source made the active and inactive calls. Unless noted, calls come from the whole dose curve; as a rule, active = well fitted curve in the direction sought with a large enough effect; inconclusive = small, poorly fitted or top-dose-only effect, or another doubt; inactive = no such curve, though single readings can be large; an effect the other way counts as inactive or inconclusive.
Legend:
[1] = biological target: Single-stranded DNA cytosine deaminase (Homo sapiens) (UniProt Q9GZX7); experiment: Validation qHTS assay for inhibitors of Activation Induced Cytidine Deaminase (AID): AID signal (AID 1347429); note: % is set by controls: 0 for no effect and ±100 for the full control effect
Sequence of Single-stranded DNA cytosine deaminase (Homo sapiens) (Q9GZX7 whole entry, looked up): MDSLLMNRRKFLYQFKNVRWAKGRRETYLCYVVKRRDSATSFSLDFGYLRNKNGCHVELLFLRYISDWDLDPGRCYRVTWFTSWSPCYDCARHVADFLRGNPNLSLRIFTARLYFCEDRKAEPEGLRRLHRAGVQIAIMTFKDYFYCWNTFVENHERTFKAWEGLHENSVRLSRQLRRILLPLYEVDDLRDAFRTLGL
Summary of the method: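 AID and UDG were combined and compounds added at final up to 114 uM, then DJC20/DJC23 FRET substrate was added for 4 hr at room temperature. NaOH was then added for 30 min before fluorescence was read at 540/590 nm.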

[2] = Primary qHTS for inhibitors of La Crosse Virus (LACV) - induced cell death in SH-SY5Y cells (AID 1508616);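 note: top concentration of the series differs between compounds; 0% = infected DMSO wells and 100% = uninfected DMSO wells; higher means more rescue of cells from virus-induced death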
Summary of the method: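 Luminescent ATP readout (ATPLite 1step, 5 min room temperature) measured rescue from LACV-induced death after 6 days of infection at 0.01 MOI; normalized to infected DMSO wells and uninfected DMSO wells.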

[3] = Primary qHTS for small molecule stabilizers of the endoplasmic reticulum resident proteome: Secreted ER Calcium Modulated Protein (SERCaMP) assay (AID 1508630); note: % is set by controls: 0 for no effect and ±100 for the full control effect
Summary of the method: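 GLuc-SERCaMP-expressing SH-SY5Y cells, pretreated 16 h with compound, are challenged with thapsigargin to empty ER calcium stores; after 4 h, coelenterazine is added directly to the medium and luminescence is imaged.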

[4] = biological target: Calcium and integrin-binding protein 1 (Homo sapiens) (UniProt Q99828); experiment: Validation qHTS for Identification of Calcium Integrin Binding protein 1 (CIB1) Competitor (AID 1508618); note: % is set by controls: 0 for no effect and ±100 for the full control effect
Sequence of Calcium and integrin-binding protein 1 (Homo sapiens) (Q99828 whole entry, looked up): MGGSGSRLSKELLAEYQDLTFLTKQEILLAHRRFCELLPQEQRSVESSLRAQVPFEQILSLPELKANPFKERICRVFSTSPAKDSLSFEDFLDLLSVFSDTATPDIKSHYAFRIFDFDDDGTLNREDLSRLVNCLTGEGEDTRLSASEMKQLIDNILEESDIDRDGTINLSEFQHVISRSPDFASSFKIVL
Summary of the method: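 Fluorescence polarization with 1 uM CIB1-GST and 100 nM FITC-alphaIIb peptide in HEPES pH 7.4, NaCl, 5 mM CaCl2, Tween20. Compounds at up to 114 uM final, preincubated with protein 15 min; read after 15 min more at RT.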

Papain (Carica papaya) = Papain (Carica papaya) (UniProt P00784); experiment: Primary qHTS assay for inhibitors of the protease papain (AID 1645873);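 note: papain turnover of Z-FR-AMC read as the AMC fluorescence gain over 10 min; series mostly up to about 50 µM; % is set by controls: 0 for no effect and ±100 for the full control effect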
Sequence of Papain (Carica papaya) (P00784 whole entry, looked up): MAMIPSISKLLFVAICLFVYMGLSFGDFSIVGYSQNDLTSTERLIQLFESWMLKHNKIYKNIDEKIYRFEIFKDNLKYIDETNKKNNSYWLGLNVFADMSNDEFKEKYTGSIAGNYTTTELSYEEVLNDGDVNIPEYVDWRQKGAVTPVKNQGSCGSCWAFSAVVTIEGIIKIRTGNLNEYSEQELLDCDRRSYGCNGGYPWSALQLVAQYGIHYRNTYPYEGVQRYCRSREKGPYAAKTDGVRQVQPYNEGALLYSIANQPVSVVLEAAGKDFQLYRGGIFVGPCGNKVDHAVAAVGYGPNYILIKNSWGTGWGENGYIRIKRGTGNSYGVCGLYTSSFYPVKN

[5] = Cell Viability qHTS for small molecule stabilizers of the endoplasmic reticulum resident proteome (AID 1508629); conditions: cell viability counter-screen, 100 nM thapsigargin for final 4 h
[6] = Primary qHTS for inhibitors of nuclear receptor binding SET domain protein 2 (NSD2) in an isogenic RCH-ACV NSD2 p.E1099K mutant (9B) (AID 1645876); note: nearly all actives have a fitted effect of over 70% in size; note: potency is the fitted concentration of half-maximal effect
[7] = Primary qHTS for inhibitors of nuclear receptor binding SET domain protein 2 (NSD2) in an RCH-ACV wild type WT cells (2C) (AID 1645877); note: potency is the fitted concentration of half-maximal effect; nearly all actives have a fitted effect of over 70% in size
[8] = Counterscreen qHTS for small molecule stabilizers of the endoplasmic reticulum resident proteome: GLuc-NoTag assay (AID 1508627);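 note: SH-SY5Y cells given compound then 100 nM thapsigargin to empty ER calcium; series mostly up to about 76 µM; 0% = thapsigargin alone and -100% = DMSO vehicle control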
Summary of the method: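 SH-SY5Y cells stably expressing constitutively secreted GLuc without SERCaMP tag, exposed to compound for 19 hr, then to 100 nM thapsigargin for 4 hr at 37C. Medium luciferase was read by coelenterazine luminescence without lysis.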

[9] = biological target: Rap guanine nucleotide exchange factor 3 (Homo sapiens) (UniProt O95398); experiment: Confirmatory qHTS for antagonist of cAMP-regulated guanine nucleotide exchange factor 3 (EPAC1) (AID 1645880); note: potency is the fitted concentration of half-maximal effect; nearly all actives have a fitted effect of over 55% in size
Sequence of Rap guanine nucleotide exchange factor 3 (Homo sapiens) (O95398 whole entry, looked up): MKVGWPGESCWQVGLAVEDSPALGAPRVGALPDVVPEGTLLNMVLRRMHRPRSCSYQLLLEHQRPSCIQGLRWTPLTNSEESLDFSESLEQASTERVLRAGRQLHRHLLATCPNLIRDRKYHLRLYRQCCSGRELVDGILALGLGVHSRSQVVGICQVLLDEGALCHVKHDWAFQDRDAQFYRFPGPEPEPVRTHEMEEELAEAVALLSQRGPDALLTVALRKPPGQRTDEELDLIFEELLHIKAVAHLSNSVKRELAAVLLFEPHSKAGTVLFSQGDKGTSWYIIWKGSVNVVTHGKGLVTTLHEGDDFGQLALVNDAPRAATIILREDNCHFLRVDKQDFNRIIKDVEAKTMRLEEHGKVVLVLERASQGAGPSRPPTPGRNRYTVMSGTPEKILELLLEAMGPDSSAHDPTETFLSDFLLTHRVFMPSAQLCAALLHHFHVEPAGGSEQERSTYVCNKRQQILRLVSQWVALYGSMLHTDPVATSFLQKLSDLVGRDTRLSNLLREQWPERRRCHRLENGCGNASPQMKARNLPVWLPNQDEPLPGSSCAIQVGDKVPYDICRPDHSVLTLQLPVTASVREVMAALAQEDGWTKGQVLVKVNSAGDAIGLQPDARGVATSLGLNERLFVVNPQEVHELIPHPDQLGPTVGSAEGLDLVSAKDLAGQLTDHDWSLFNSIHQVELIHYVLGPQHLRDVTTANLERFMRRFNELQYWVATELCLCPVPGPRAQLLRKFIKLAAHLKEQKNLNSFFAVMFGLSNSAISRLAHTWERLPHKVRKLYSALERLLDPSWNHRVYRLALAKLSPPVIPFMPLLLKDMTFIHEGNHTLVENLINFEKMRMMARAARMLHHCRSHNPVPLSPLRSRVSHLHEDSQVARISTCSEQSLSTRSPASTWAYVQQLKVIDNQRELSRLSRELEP
Summary of the method: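 Nucleotide exchange uses 100 nM EPAC1, 250 nM RAP1B-BODIPY-GDP and 50 uM GDP, with compounds in a concentration-titration series. After 5 min at room temperature, fluorescence (480 nm ex/540 nm em) is read every 5 min for 30 min. Data are normalized to control ATA and DMSO.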

[10] = biological target: Rap guanine nucleotide exchange factor 3 (Homo sapiens) (UniProt O95398); experiment: Confirmatory qHTS for agonist of cAMP-regulated guanine nucleotide exchange factor 3 (EPAC1) (AID 1645881);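 note: EPAC1 catalysed release of BODIPY-GDP from Rap1B seen as fluorescence loss; 100% = effect of cAMP agonist control; nearly all actives have a fitted effect of over 75% in size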
[11] = biological target: Rap guanine nucleotide exchange factor 4 (Homo sapiens) (UniProt Q8WZA2); experiment: Confirmatory qHTS for agonist of cAMP-regulated guanine nucleotide exchange factor 4 (EPAC2) (AID 1645884);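 note: nucleotide exchange releases bodipy-GDP from Rap1 and this lowers its fluorescence; % is set by controls: 0 for no effect and ±100 for the full control effect; nearly all actives have a fitted effect of over 65% in size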
Sequence of Rap guanine nucleotide exchange factor 4 (Homo sapiens) (Q8WZA2 whole entry, looked up): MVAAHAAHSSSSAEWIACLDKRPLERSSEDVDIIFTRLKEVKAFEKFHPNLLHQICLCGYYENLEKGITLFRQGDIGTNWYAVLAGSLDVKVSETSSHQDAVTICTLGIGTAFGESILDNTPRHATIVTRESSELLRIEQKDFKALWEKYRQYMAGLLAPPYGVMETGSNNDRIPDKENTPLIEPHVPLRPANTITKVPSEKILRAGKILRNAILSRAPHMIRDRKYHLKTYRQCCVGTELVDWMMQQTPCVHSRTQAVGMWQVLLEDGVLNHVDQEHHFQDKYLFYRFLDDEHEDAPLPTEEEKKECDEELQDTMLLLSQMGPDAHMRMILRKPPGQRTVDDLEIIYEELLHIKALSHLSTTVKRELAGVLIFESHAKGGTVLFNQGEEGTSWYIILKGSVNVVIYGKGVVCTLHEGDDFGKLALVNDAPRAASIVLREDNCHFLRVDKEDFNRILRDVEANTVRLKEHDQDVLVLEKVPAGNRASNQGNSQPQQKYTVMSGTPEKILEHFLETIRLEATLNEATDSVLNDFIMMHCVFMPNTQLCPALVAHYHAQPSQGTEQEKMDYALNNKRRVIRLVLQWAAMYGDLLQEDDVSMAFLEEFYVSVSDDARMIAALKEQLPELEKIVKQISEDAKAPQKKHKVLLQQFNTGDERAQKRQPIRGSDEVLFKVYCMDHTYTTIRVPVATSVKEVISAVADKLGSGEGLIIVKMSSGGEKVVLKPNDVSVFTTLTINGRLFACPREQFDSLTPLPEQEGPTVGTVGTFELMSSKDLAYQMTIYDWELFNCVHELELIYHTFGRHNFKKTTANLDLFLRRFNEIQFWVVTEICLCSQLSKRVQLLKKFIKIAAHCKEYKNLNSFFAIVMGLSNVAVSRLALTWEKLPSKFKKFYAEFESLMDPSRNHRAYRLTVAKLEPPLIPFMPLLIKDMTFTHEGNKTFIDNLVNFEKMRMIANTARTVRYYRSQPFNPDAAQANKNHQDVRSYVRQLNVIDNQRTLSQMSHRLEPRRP

[12] = biological target: N-terminal Xaa-Pro-Lys N-methyltransferase 1 (Homo sapiens) (UniProt Q9BV86); experiment: Confirmatory qHTS for Inhibitors of N-terminal methyltransferase 1 (NTMT1): MTaseGlo Assay (AID 1645874); conditions: NTMT1 enzyme, MTase-Glo SAH luminescence; note: potency is the fitted concentration of half-maximal effect; nearly all actives have a fitted effect of over 65% in size
Sequence of N-terminal Xaa-Pro-Lys N-methyltransferase 1 (Homo sapiens) (Q9BV86 whole entry, looked up): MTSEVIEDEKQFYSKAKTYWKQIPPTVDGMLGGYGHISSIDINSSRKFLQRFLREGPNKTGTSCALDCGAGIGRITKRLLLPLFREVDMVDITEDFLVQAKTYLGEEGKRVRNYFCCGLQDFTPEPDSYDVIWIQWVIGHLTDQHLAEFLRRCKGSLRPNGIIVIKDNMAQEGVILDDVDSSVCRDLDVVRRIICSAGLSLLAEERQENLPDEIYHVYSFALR
Summary of the method: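 NTMT1 (125 nM) preincubated 15 min with compound and 100 uM SAM, then 1 uM SPKRIA peptide added for 30 min at room temperature. SAH detected by MTase-Glo luminescence; normalized to no-enzyme and DMSO controls, fitted to 4-parameter Hill.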

[13] = biological target: Calcium and integrin-binding protein 1 (Homo sapiens) (UniProt Q99828); experiment: Primary qHTS for Identification of Calcium Integrin Binding Protein 1 (CIB1) Competitor (AID 1508620)
Summary of the method: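 Fluorescence polarization competition: GST-tagged CIB1 (1 uM final) preincubated with compound 15 min at room temperature, then FITC-labelled alphaIIb peptide (100 nM final) added. After 15 min at room temperature, polarization read at Ex 480/Em 540.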

[14] = A High-Content qHTS Against Drug Library for the Identification of Small Molecules that Inhibit DYT1 Early Onset Primary Dystonia-Associated Cell Pathology (AID 1645839; calls by dose curve; note: series mostly up to about 46 µM)
Summary of the method: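 Flp-In T-REx 293 cells with tetracycline-inducible EGFP-delE hTOR1A (WT EGFP-hTOR1A as reference), 800 cells/well; compound added with tetracycline, 48 h at 37 C. Fixed, permeabilized cells imaged; %pathology (punctate TorsinA) primary, cell count counterscreen.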

[15] = biological target: Cytochrome P450 2D6 (Homo sapiens) (UniProt P10635); experiment: Cytochrome P450 family 2 subfamily D member 6 (CYP2D6) small molecule antagonists: luciferase biochemical (cell-free) qHTS assay (AID 1645840; active = well fitted curve in the direction sought with a large enough effect in the repeat runs; an effect the other way counts as inactive or inconclusive; note: potency is the fitted concentration of half-maximal effect; nearly all actives have a fitted effect of over 55% in size)
Sequence of Cytochrome P450 2D6 (Homo sapiens) (P10635 whole entry, looked up): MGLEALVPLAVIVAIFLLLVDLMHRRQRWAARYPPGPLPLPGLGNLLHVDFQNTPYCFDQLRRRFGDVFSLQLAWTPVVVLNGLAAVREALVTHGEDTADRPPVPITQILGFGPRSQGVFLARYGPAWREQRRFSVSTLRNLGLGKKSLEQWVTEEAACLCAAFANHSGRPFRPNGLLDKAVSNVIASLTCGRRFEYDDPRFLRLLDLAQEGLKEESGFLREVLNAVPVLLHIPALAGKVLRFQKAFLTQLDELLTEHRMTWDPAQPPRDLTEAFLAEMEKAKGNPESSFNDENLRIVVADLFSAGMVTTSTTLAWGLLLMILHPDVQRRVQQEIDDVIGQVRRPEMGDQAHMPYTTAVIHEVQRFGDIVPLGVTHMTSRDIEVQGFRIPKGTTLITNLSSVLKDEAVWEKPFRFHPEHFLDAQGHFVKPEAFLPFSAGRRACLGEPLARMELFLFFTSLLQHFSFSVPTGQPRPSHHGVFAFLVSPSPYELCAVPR
Summary of the method: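 P450-Glo luminescent screen: recombinant CYP2D6 enzyme–proluciferin substrate mix preincubated with compound 10 min at room temperature, then NADPH regeneration added for 1 h at room temperature. Detection reagent added for 20 min; luciferin light read as relative luminescence units.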

[16] = biological target: Cytochrome P450 2C9 (Homo sapiens) (UniProt P11712); experiment: Cytochrome P450 family 2 subfamily C member 9 (CYP2C9) small molecule antagonists: luciferase biochemical (cell-free) qHTS assay (AID 1645842; active = well fitted curve in the direction sought with a large enough effect in the repeat runs; an effect the other way counts as inactive or inconclusive; note: potency is the fitted concentration of half-maximal effect; nearly all actives have a fitted effect of over 55% in size)
Sequence of Cytochrome P450 2C9 (Homo sapiens) (P11712 whole entry, looked up): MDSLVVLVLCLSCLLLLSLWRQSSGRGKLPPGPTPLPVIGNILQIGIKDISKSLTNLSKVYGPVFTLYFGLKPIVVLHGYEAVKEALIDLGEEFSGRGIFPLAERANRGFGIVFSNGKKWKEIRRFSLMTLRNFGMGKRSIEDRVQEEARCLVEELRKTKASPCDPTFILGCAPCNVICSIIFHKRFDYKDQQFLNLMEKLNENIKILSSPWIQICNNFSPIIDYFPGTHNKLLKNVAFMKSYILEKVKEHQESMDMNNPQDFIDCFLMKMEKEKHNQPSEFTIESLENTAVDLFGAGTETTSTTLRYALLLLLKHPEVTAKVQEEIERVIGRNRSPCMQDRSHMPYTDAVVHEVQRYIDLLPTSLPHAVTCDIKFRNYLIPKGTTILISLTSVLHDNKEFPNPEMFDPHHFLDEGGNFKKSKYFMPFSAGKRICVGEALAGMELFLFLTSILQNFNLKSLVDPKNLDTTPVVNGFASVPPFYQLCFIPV
Summary of the method: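 Luminescence, after 20 min with luciferin detection reagent, reflected CYP2C9 turnover during a 1 h NADPH-driven reaction at 37C. Enzyme-substrate mix contained 0.4% bovine serum albumin and was preincubated with compound 10 min at room temperature.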

O=c1[nH]c2cc(Cl)c(Cl)cc2[nH]c1=O
inactive: Potency [1] | Potency [2] | Potency [3]

NC(CCCP(=O)(O)O)C(=O)O (stereo not drawn)
inactive: Potency [1] | outcome [4] | Potency [3] | Potency (Papain (Carica papaya))

O=C(c1ccc(Cl)cc1)N1CCN(c2ccc([N+](=O)[O-])c3ncccc23)CC1
inactive: Potency [1] | outcome [4] | max response [5] 3.83% | Potency (Papain (Carica papaya))

CN(C)c1nc2c(Br)c(Br)c(Br)c(Br)c2[nH]1
active: Potency [6] 14.6 µM | Potency [7] 10.3 µM
inactive: Potency [1] | Potency [2] | Potency [3]

COc1cc(SC)ccc1C(=O)N1CCC(Cc2ccccc2)CC1
inactive: Potency [1] | Potency [2] | Potency [3] | Potency (Papain (Carica papaya))

O=C1NC(=O)/C(=C/c2ccc3nccnc3c2)S1
inactive: Potency [1] | Potency [2] | Potency (Papain (Carica papaya)) | Potency [6]

NCCNC(=O)c1ncsc1-c1cccc(F)c1
inactive: Potency [1] | Potency [2] | Potency [3]

NC(=S)NCCC[C@H](N)C(=O)O
inactive: Potency [1] | Potency [2] | Potency [3]

O=C(CCCCCN1CCN(c2ccccc2-c2ccccc2)CC1)NC1CCCc2ccccc21 (stereo not drawn)
inactive: Potency [1] | Potency [2] | Potency (Papain (Carica papaya))

Fc1ccc(C(OCCCc2cnc[nH]2)c2ccc(F)cc2)cc1
inactive: Potency [1] | outcome [4] | Potency [8] | max response [5] -7.37% | Potency [3]

CCCCC#Cc1nc(NC)c2ncn([C@@H]3O[C@H](CO)[C@@H](O)[C@H]3O)c2n1
inactive: Potency [1] | outcome [4] | Potency [3] | Potency (Papain (Carica papaya))

NCCCCC(=O)O
inactive: Potency [1] | Potency [2] | Potency [3] | Potency (Papain (Carica papaya))

CN(C)c1nc(N)c(C(=O)N=C(N)N)nc1Cl
inactive: Potency [1] | outcome [4] | Potency [3] | Potency (Papain (Carica papaya))

CCCCC/C=C\CC(O)/C=C/c1cccc(CC(O)CCCCO)n1 (stereo not drawn)
inactive: Potency [1] | Potency [2] | Potency [3]

C[C@@H](NC(=O)/C(C#N)=C/c1ccc(O)c(O)c1)c1ccccc1
inactive: Potency [1] | Potency [2] | Potency [3]

O=c1[nH]c2cc([N+](=O)[O-])c([N+](=O)[O-])cc2[nH]c1=O
inactive: Potency [1] | Potency [2] | Potency (Papain (Carica papaya))

CCCCCCCCCCCCCCCC(=O)NCC(COP(=O)([O-])OCC[N+](C)(C)C)OCC (stereo not drawn)
inactive: Potency [1] | Potency [2] | Potency [3]

N=c1ccn2c(n1)O[C@H]1[C@H](O)[C@@H](CO)O[C@H]12
inactive: Potency [1] | outcome [4] | Potency [3]

Cc1ccccc1CNc1ncnc2c1ncn2C1OC(CO)C(O)C1O (stereo not drawn)
inactive: Potency [1] | Potency [2] | Potency [3]

c1ccc(-c2ccccn2)nc1
inactive: Potency [1] | Potency [2] | Potency [3] | Potency (Papain (Carica papaya))

COc1cc(C(O)CO)ccc1OS(=O)(=O)O (stereo not drawn)
inactive: Potency [1] | outcome [4] | Potency [3] | Potency (Papain (Carica papaya))

CCc1c(C(=O)NCCc2ccc(N3CCCCC3)cc2)[nH]c2ccc(Cl)cc12
inactive: Potency [1] | Potency [2] | Potency [3]

CN1CCC[C@H]1c1cccnc1
inactive: Potency [1] | Potency [2] | Potency [3]

Brc1c(Br)c(Br)c2n[nH]nc2c1Br
active: Potency [9] 55.9 µM
inactive: Potency [1] | Potency [2] | Potency [3] | Potency (Papain (Carica papaya)) | Potency [6] | Potency [10] | Potency [11]

Nc1ncnc2c1c(I)cn2[C@@H]1C[C@H](N)[C@@H](O)[C@H]1O
inactive: Potency [1] | Potency [2]
active: Potency [12] 3.65 µM | Potency [6] 18.4 µM

CC(C)NC[C@@H](O)c1ccc(O)c(O)c1
inactive: Potency [1] | Potency [2] | Potency (Papain (Carica papaya))

CC(N)C(=O)OC(C)(C)Cc1ccc(Cl)cc1 (stereo not drawn)
active: Potency [15] 12.3 µM | Potency [16] 12.3 µM
inactive: Potency [1] | outcome [4] | Potency [13] | Potency [14] | Potency (Papain (Carica papaya)) | Potency [6]

NS(=O)(=O)C#Cc1ccccc1
inactive: Potency [1] | outcome [4] | Potency [3] | Potency (Papain (Carica papaya))

OC[C@H]1O[C@@H](n2cnc3c(Nc4ccccc4)ncnc32)[C@H](O)[C@@H]1O
inactive: Potency [1] | Potency [2] | Potency [3]

CN1C2CC(OC(=O)[C@H](CO)c3ccccc3)CC1C1OC12 (stereo partly drawn)
inactive: Potency [1] | Potency [2] | Potency (Papain (Carica papaya))

N[C@@H](CC(=O)O)C(=O)O
inactive: Potency [1] | Potency [3] | Potency (Papain (Carica papaya))

NC[C@@H]1O[C@H](C23CC4CC(CC(C4)C2)C3)Cc2c1ccc(O)c2O
inactive: Potency [2] | outcome [4] | Potency [3] | Potency (Papain (Carica papaya))

CN1CCc2cc(NC(=O)Nc3cccnc3)ccc21
inactive: Potency [1] | outcome [4] | Potency [3] | Potency (Papain (Carica papaya))

N#C/C(=C\c1ccc(O)c(O)c1)C(=O)NCc1ccccc1
inactive: Potency [1]
active: Potency [6] 9.2 µM and 13.2 µM | Potency [7] 9.2 µM and 11.8 µM

CN1[C@@H](CC(=O)c2ccccc2)CCC[C@H]1C[C@H](O)c1ccccc1
inactive: Potency [2] | outcome [4] | Potency [8] | Potency (Papain (Carica papaya))

Reference: PubChem BioAssay (NCATS)
